Assay [1] in a line: Cell Viability - BJ (AID 421; calls by dose curve;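 further: potency means the concentration at half of the fitted maximal effect; cells exposed to compound for 40 hours at 37 °C before readout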). Conditions: BJ fibroblast viability, qHTS. Summed up: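 Quantitative HTS: ATP depletion in BJ cells after 40 hr compound exposure in complete culture medium, detected with CellTiter-Glo; AC50 from standard Hill fits.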
For orientation: Quantitative high-throughput screening tests each substance at several concentrations.

Assay [2] in a line: Cell Viability - Jurkat (AID 426;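 active means dose-dependent loss of cell ATP signal giving a full or clear fitted curve, ranked by lower potency value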; further: potency means the concentration at half of the fitted maximal effect). The following applies: qHTS. The method, boiled down:
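Jurkat (clone E6-1, human T-cell leukemia) cells, 5000/well in complete medium, were exposed to compound for 40 hr at 37 °C. Viability was read as intracellular ATP by CellTiter-Glo luminescence; AC50 came from Hill fits of concentration-response data.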

Assay [3] can be described thus: Cell Viability - Hek293 (AID 427;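 active means compounds whose dose-response curve shows a full or clear partial loss of cell viability, called from curve shape rather than a numeric limit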;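 further: potency means the concentration at half of the fitted maximal effect; cells exposed to compound for 40 hours at 37 °C before reading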). Conditions: qHTS. Summed up:
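AC50 values derive from Hill-modelled concentration-response of ATP-based luminescence, normalized between DMSO-only and 100 uM tamoxifen controls. Cells were exposed in complete culture medium for 40 hr at 37 °C before detection.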

Assay [4] can be described thus: Cell Viability - HepG2 (AID 433; calls by dose curve;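 further: potency means the concentration at half of the fitted maximal effect; potency for ATP loss meaning cytotoxicity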). Conditions: qHTS. Summed up: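 Cytotoxicity is scored as loss of intracellular ATP in HepG2 cells exposed to compounds for 40 h. Concentration-response curves, normalized to DMSO and 100 uM tamoxifen, give AC50 values.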
The nature of assay [5]: Cell Viability - SK-N-SH (AID 435; calls by dose curve;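 further: potency means the concentration at half of the fitted maximal effect; compound exposure lasted 40 h at 37 °C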). The following applies: SK-N-SH neuroblastoma cell viability qHTS. Summed up:
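Cells seeded at 1500 per well and incubated 5 hr at 37 °C. Compound added, then 40 hr at 37 °C. CellTiter-Glo added, 20 min at room temperature, luminescence read.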

Assay [6] deals with Mitogen-activated protein kinase 10 (Mus musculus) (UniProt Q61831). Nature of the assay: JNK3 AlphaScreen Assay (AID 530; active means well fitted curve in either direction with a large enough effect, not every such curve was filed as active;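 further: kinase came from lysate of stimulated human HepG2 cells; signal reports phosphorylation of biotinylated GST-cJun 1-79 at Ser73 with 10 µM ATP; on the % scale 0 is the no-effect control and ±100 the full control effect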). Summed up:
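Room-temperature AlphaScreen kinase assay; pre-activated HepG2 lysate as JNK3 source, biotin-GST-cJun(1-79) substrate, 10 uM ATP, compound 15 min preincubation.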
(In general: Alpha assays give light when donor and acceptor beads are brought close together.)

Assay [7] can be described thus: Cell Viability - N2a (AID 540). Further: nearly all actives have a fitted effect of over 45% in size. Further: potency means the concentration at half of the fitted maximal effect.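 On activity change, negative = cytotoxicity: plate controls were DMSO alone for no effect and tamoxifen control for full effect.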 Conditions: N2a mouse neuroblastoma cell viability; activity change, negative = cytotoxicity: at 92.2 µM (top of the series). The method, boiled down:
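Mouse neuroblastoma N2a cells (1500/well) were preincubated 5 hr at 37 °C, then exposed to compounds for 40 hr at 37 °C in complete medium. Viability was read as intracellular ATP by CellTiter-Glo luminescence; AC50 from Hill fits.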

The nature of assay [8]: Cell Viability - NIH 3T3 (AID 541). Further: nearly all actives have a fitted effect of over 25% in size. Further: potency means the concentration at half of the fitted maximal effect.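 On activity change, negative = cytotoxicity: plate controls were DMSO alone for no effect and tamoxifen positive control for full effect.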 Summed up:
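NIH 3T3 mouse embryo fibroblasts (1000 cells/well) were plated in complete medium and treated with compound for 40 hr at 37 °C. Viability was read as intracellular ATP by CellTiter-Glo luminescence; AC50 values came from Hill-equation fits of concentration-response data.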

The nature of assay [9]: Cell Viability - HUV-EC-C (AID 542). Further: nearly all actives have a fitted effect of over 35% in size. Further: potency means the concentration at half of the fitted maximal effect. On activity change, negative = cytotoxicity: on the % scale 0 is the no-effect control and ±100 the full control effect. The method, boiled down: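 HUV-EC-C normal human vascular endothelial cells, 1000 cells/well, pre-incubated 5 hr at 37 °C, then exposed to compounds for 40 hr at 37 °C in complete medium. Viability measured as intracellular ATP by CellTiter-Glo luminescence; AC50 from Hill fits.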
Assay [10] is described as follows: Cell Viability - H-4-II-E (AID 543). Further: nearly all actives have a fitted effect of over 35% in size. Further: potency means the concentration at half of the fitted maximal effect. The method, boiled down: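 Rat hepatoma H-4-II-E cells (1500/well) were plated, incubated 5 hr at 37 °C, then exposed to compounds for 40 hr at 37 °C. Cellular ATP was read by CellTiter-Glo luminescence; AC50 came from Hill-equation fits of concentration-response data.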
The nature of assay [11]: Cell Viability - SH-SY5Y (AID 544). Further: nearly all actives have a fitted effect of over 55% in size. Further: potency means the concentration at half of the fitted maximal effect. Summed up:
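Human neuroblastoma SH-SY5Y cells (1500/well) in complete medium were exposed to compounds for 40 hr at 37 °C; intracellular ATP was then quantified by CellTiter-Glo luminescence after 20 min at room temperature. AC50 came from Hill-equation concentration-response fits.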

The nature of assay [12]: Cell Viability - Renal Proximal Tubule (AID 545). Further: nearly all actives have a fitted effect of over 40% in size. Further: potency means the concentration at half of the fitted maximal effect.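 On activity change, negative = cytotoxicity: 0% = DMSO only and -100% = 100 µM tamoxifen.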 The method, boiled down: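 Cytotoxicity is scored as a concentration-dependent drop in cellular ATP in primary rat renal proximal tubule cells exposed for 40 hr. AC50 derives from Hill modelling.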
Assay [13] in a line: Cell Viability - Mesenchymal (AID 546).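 Further: cells exposed to compound for 40 hours before reading.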 Further: potency means the concentration at half of the fitted maximal effect.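 On activity change, negative = cytotoxicity: 0% = DMSO only and -100% = 100 µM tamoxifen.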 The method, boiled down: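 AC50 values reflect the drop in intracellular ATP in a human kidney mesenchymal line derived from normal glomeruli. Treatment lasts 40 hr at 37 °C in complete medium, and the signal comes from CellTiter-Glo luminescence.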
Assay [14] can be described thus: Cellular Toxicity (caspase-3) HepG2 (AID 654).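 Further: cells exposed to compound for 16 hours before reading; 0% = DMSO alone and 100% = caspase signal from 100 µM tamoxifen.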 Summed up:
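HepG2 cells (1500/well) in complete medium were treated with compounds for 16 hr at 37 °C. Caspase-3/7 activity was then read as luminescence from peptide-aminoluciferin cleavage. AC50 came from Hill fits, normalized to DMSO and 100 uM tamoxifen.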

The target of assay [15] is Cytochrome P450 1A2 (Homo sapiens) (UniProt P05177). Nature of the assay: p450-cyp1a2 (AID 410; calls by dose curve; further: potency means the concentration at half of the fitted maximal effect;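 on activity change, negative = inhibition: -100% = full effect of reference inhibitor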). Summed up:
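Human CYP1A2 (20nM) demethylated Luciferin-ME at its Km (100uM) in 100mM KPO4. After 10 min compound preincubation, NADPH regeneration ran the reaction 60 min at room temperature. Luciferin was read by luminescence, normalized to 57 uM furafylline.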

The target of assay [16] is Glucocorticoid receptor (Homo sapiens) (UniProt P04150). Nature of the assay: GR-GFP Redistribution (AID 450;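 active means compounds whose dose series gives a full or clear partial fitted curve of increased nuclear translocation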; further: potency means the concentration at half of the fitted maximal effect). The following applies: U2OS GR-GFP nuclear translocation, laser cytometry, 2 h.
The target is the same in assay [17]. Nature of the assay: GR-EFC Redistribution (AID 451; calls by dose curve; further: potency means the concentration at half of the fitted maximal effect). The following applies: CHO-K1 GR-EFC translocation, beta-gal luminescence, 2 h. Summed up: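 Translocation of GR-ED fusion to nuclear EA restores b-gal, read by luminescence after 1 h room-temperature detection. Engineered CHO-K1 biosensor cells, 1,000/well, exposed 2 h at 37 C to titrations up to 46 uM final.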

The target of assay [18] is 3',5'-cyclic-AMP phosphodiesterase 4B (Homo sapiens) (UniProt Q07343). Nature of the assay: qHTS Assay for Inhibitors of PDE-IV (AID 607; active means well fitted activation curve with a large enough effect in the main read-out, with a control signal flat, not every such curve was filed as active; further: % of control where 0% means no effect). The method, boiled down:
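Live HEK293 cells with a modified cyclic nucleotide-gated (CNG) channel report intracellular cAMP via membrane-potential dye fluorescence (ex 535/em 590 nm). Endogenous PDE-IV was targeted. Compounds were tested at up to 22.9 uM final; RO 20-1724 100 uM served as control.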

The nature of assay [19]: NFAT Signaling Pathway (AID 444; active means well fitted curve in either direction with a large enough effect, not every such curve was filed as active;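 further: carbachol stimulus at about its EC50 of 1 µM final; on the % scale 0 is the no-effect control and ±100 the full control effect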). The following applies: Jurkat NFAT-bla M1, carbachol, beta-lactamase ratio, 5 h. Summed up: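 Read-out: CCF4 FRET ratio (460 nm/530 nm) after 1 h RT dye loading, used for %activity and AC50 from titration series. Cells: Jurkat NFAT-β-lactamase/M1 line, treated with compound plus 1 uM carbachol for 5 h, 37 °C.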
The nature of assay [20]: Stat Signaling Pathway (AID 446; active means well fitted curve in either direction with a large enough effect, not every such curve was filed as active;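 further: ME-180 cervical cancer cells given 40 pM IL-6 alongside compound; SIE-controlled beta-lactamase reporter measured as 460/530 nm FRET emission ratio; on the % scale 0 is the no-effect control and ±100 the full control effect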). The following applies: ME-180 (cervical carcinoma) SIE beta-lactamase reporter, IL-6 stimulated, 5 h. The method, boiled down: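 IL-6/STAT signaling read in ME-180 cells via an SIE beta-lactamase reporter. Stimulus was 40 pM IL-6 (its AC50) for 5 hrs, so both activation and inhibition register.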

Several values for one entry are separate records, joined by “and”; a condition that tells them apart may be missing. Identical values can stand only once. Values without a mark were called inactive. Results filed as inconclusive are left out. Activity calls are given as the source filed them. Unless noted, the call rests on the fitted dose curve; in most records, active means well fitted curve in the direction sought with a large enough effect; inconclusive means small, poorly fitted or top-dose-only effect, or another doubt; inactive means no such curve, though single readings can be large; an effect the other way counts as inactive or inconclusive.

Chain of 3',5'-cyclic-AMP phosphodiesterase 4B (Homo sapiens) (Q07343 whole entry, looked up): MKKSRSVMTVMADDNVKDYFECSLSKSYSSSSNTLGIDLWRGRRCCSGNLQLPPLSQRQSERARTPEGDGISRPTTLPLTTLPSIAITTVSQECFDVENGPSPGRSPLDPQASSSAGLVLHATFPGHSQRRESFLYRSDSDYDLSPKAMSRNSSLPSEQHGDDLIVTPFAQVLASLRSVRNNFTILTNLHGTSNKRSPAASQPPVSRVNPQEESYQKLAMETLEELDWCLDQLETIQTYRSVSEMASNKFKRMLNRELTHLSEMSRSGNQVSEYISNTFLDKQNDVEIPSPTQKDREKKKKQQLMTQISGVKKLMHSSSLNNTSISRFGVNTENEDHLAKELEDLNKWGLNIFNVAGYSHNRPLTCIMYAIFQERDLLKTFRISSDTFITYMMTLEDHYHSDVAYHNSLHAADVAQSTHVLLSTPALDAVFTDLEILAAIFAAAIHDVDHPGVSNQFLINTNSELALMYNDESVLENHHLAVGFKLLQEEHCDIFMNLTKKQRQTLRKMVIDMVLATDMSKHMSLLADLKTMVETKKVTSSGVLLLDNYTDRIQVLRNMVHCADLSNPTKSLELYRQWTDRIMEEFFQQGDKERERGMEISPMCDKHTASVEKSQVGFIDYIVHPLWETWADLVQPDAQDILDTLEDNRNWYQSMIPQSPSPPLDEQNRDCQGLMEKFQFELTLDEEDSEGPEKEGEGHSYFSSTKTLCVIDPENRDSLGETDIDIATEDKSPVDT
Chain of Cytochrome P450 1A2 (Homo sapiens) (P05177 whole entry, looked up): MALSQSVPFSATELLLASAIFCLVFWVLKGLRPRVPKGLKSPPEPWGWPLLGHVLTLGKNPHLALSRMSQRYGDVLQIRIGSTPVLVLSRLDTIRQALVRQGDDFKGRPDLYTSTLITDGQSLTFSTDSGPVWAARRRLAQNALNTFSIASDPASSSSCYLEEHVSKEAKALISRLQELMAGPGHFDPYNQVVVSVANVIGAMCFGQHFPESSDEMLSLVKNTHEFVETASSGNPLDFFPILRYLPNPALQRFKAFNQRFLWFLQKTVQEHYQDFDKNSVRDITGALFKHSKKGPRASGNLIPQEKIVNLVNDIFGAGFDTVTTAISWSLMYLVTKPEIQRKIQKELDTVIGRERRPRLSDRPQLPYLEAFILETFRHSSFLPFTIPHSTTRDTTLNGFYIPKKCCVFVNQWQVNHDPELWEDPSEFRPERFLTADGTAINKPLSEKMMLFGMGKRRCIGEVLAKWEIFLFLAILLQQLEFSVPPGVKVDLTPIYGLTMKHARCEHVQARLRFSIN
Chain of Glucocorticoid receptor (Homo sapiens) (P04150 whole entry, looked up, the tested form may be a part): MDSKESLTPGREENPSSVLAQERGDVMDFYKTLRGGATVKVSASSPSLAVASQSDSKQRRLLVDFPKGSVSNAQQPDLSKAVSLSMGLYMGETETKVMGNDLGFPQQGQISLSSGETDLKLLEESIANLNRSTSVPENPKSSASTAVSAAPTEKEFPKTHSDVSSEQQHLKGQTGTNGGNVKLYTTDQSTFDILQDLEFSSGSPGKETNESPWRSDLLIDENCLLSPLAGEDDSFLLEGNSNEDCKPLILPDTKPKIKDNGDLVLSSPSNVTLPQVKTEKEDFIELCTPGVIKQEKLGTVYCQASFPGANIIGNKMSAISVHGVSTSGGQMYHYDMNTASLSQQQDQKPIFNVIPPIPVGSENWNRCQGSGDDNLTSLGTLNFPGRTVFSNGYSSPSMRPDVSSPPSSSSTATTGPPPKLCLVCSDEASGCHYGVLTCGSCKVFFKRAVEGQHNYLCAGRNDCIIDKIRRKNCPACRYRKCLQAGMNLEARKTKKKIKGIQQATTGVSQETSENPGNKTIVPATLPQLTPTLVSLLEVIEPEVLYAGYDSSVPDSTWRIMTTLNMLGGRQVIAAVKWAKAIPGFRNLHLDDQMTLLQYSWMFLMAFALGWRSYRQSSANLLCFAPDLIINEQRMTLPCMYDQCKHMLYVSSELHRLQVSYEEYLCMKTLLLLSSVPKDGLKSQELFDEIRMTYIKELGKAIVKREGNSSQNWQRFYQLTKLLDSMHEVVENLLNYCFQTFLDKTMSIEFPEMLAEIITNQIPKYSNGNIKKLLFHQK

As for `CCCCCCCCc1ccc(O)cc1`, the Potency in assay [1], in assay [2], in [3], in assay [4] and in [5] was over 92 µM in each case. The result in assay [6] and in assay [14] was inactive. In assay [7], the activity change, negative = cytotoxicity is -16.1%. Moreover, the Potency result in [8], in [9], in assay [10], in [11], in assay [12] and in assay [13] was “inactive” throughout.
In the case of `CC(C)Oc1cccnc1N(C)C1CCN(Cc2ccccc2)CC1`, the Potency result in assay [15] and in assay [18] was “inactive” each time. Also, the Potency in assay [16] and in [17] was over 46 µM throughout.
On to `NCCc1c[nH]c2ccccc12`, for which the Potency in assay [15] is 3.16 µM (active); in assay [16], over 46 µM; in assay [17] it was over 46 µM. Also, the activity change, negative = inhibition in [19] (at 38 µM (top of the series)) is -3.55%. In assay [20] (at 38 µM (top of the series)), the activity, negative = inhibition is -11.1%. Moreover, the molecule was called inactive in assay [6]. Also, the Potency entry in assay [18] is “inactive”.
In the case of `NCCc1c[nH]c2ccc(O)cc12`, the Potency in assay [15] is 7.94 µM (active) and 2 µM (active); in assay [16], > 46 µM and > 20.6 µM; in assay [17] it was > 46 µM and > 20.6 µM. The activity change, negative = inhibition in [19] (at 17.2 µM (top of the series)) was -8.4%; in assay [19] (at 38 µM (top of the series)), 4.18%. Moreover, the activity, negative = inhibition in [20] (at 17.2 µM (top of the series)) was -0.625%; in assay [20] (at 38 µM (top of the series)), -13.2%. The result in assay [6] was inactive. The Potency result in [18] is “inactive”.
With `CCCN(CCC)[C@@H]1CCc2ccc(O)cc2C1`, the Potency entry in assay [15] and in assay [18] was “inactive” in each case. Moreover, the activity, negative = inhibition in [20] (at 38 µM (top of the series)) is -20.3% and 11.5%. Also, the Potency in assay [16] and in [17] was over 46 µM throughout.
Take `CC(=O)[O][Hg][c]1ccccc1`: the Potency is 5.56 µM (active) in assay [1]; 0.47 µM (active) in assay [2]; 2.24 µM (active) in assay [3]; 25.1 µM (active) in assay [4]; 2.17 µM (active) in assay [5]; 10 µM (active) in assay [7]. Also, the Potency in assay [8] was 0.0631 µM (active); in [9] it was 1.26 µM (active); in assay [10], 2 µM (active); in assay [11], 0.126 µM (active); in assay [12], 0.631 µM (active); in [13], 2 µM (active). In addition, the result in assay [14] was inactive.
For the molecule `O=[N+]([O-])c1c(Cl)c(Cl)cc(Cl)c1Cl`, the Potency in assay [1], in assay [2], in [3], in assay [4] and in assay [5] was over 92 µM throughout. The activity change, negative = cytotoxicity in assay [7] was 3.06%. The Potency entry in assay [9], in assay [10], in [11], in assay [12] and in assay [13] was “inactive” throughout. Moreover, the result in [14] was inactive.

For the origin of these results see PubChem BioAssay (NCATS).
